Assay outcomes from PubChem BioAssay.
An excerpt weighted towards active compounds, which were near 6.1% of everything screened.
D1 antagonist: antagonists of human D1 dopamine receptor | P21728 | HEK293 TREx D1 cells, calcium flux, dopamine EC80; active compounds read low | activity change, negative = inhibition, % at 10 µM | 360,000 compounds, 3.2% hits | AID 504652; in the data active means activity change below about -30%; further: on the % scale 0 is the no-effect control and ±100 the full control effect
Target sequence (P21728 whole entry, looked up): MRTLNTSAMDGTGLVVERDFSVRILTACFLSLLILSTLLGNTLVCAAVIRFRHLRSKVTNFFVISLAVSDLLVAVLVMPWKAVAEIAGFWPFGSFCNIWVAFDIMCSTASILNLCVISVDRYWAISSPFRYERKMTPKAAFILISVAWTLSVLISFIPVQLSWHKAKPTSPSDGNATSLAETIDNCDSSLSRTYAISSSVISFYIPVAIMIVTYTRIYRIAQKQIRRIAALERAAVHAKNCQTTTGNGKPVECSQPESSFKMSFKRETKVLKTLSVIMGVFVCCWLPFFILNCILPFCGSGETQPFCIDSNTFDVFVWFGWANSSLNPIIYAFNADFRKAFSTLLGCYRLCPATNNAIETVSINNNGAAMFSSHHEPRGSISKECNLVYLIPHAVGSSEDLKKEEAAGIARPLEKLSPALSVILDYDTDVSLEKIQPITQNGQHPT
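HEK293 T-REx cells expressing inducible, force-coupled D1 receptor; no-wash Ca dye, 30–90 min RT. Cmpd → 180 s read at 1 Hz → EC80 DA → 180 s read.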
DRD3 antagonist: blocks the human D3 dopamine receptor | D3R cells, DiscoveRx beta-arrestin luminescence, antagonist mode; active compounds read low | 360,000 compounds, 2.5% hits | AID 652054 | max response, negative = inhibition, %; in the data active means max response below about -50%; inconclusive means no clear call, values can overlap the other calls; further: on the % scale 0 is the no-effect control and ±100 the full control effect
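Cells plated overnight at 1500 cells/well, then exposed to library compounds with dopamine controls for 90 minutes at 37 degrees C. DiscoveRx reagent added for 30–60 minutes at room temperature; luminescence read, quantitative HTS format.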
DRD3 agonist: agonists of human D3 dopamine receptor | P35462 | 410,000 compounds, 0.58% hits | max activation, % | AID 652048 | D3R DiscoveRx beta-arrestin cells, luminescence, 90 min; in the data active means max activation above about 30%; further: 0% is about no effect
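Agonist-mode cell screen: cells plated at 1500/well and incubated overnight at 37 °C, then exposed to library compounds for 90 min at 37 °C. Detection reagent was added for 30–60 min at room temperature, and luminescence was read.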
D1 agonist: human D1 receptor agonism; activation, % at 2 µM; P21728; HEK293 T-REx D1 cells, calcium flux, agonist mode; AID 504660; 360,000 compounds, 1% hits; in the data active means activation above about 30%; further: 0% is about no effect
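Agonism was scored from calcium flux recorded over 180 s (1 read/s) after pintool compound addition, following a 10-cycle baseline. Cells were inducible force-coupled HEK293 TREx D1, plated overnight at 30 C and loaded with no-wash calcium dye.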
D1 potentiator: human D1 dopamine receptor positive modulation | P21728 | HEK293 TREx D1 cells, calcium flux, dopamine EC20 potentiation | potentiation, % at 10 µM | 360,000 compounds, 0.036% hits | AID 504651; in the data active means potentiation above about 30%; further: 0% is about no effect
* marks the source's active call; other numbers are inactive results.

What do the screens show for `N#C/C(=C/c1ccncc1)c1nc2ccccc2c(=O)[nH]1`?
D1 antagonist: -11.6; DRD3 antagonist: -21.6; DRD3 agonist: -11.0; D1 agonist: 4.2; D1 potentiator: 0.1

How did CN(C)C(=O)CCSc1nnc(-c2ccncc2)o1 do in these assays?
D1 antagonist: 6.5; DRD3 antagonist: 14.3; DRD3 agonist: 4.7; D1 agonist: 2.6; D1 potentiator: -0.7

How did Cc1c(Cl)cccc1-n1c(SCC(=O)N2CCC(C(=O)O)CC2)nnc1-c1ccncc1 do in these assays?
D1 antagonist: 10.2; DRD3 antagonist: -7.7; DRD3 agonist: 1.5; D1 agonist: 2.9; D1 potentiator: -1.8

What do the screens show for `CC(=O)/C(=N\Nc1ccccc1Cl)Sc1nnc(-c2ccccc2)n1-c1ccccc1`?
D1 antagonist: 7.2; DRD3 antagonist: 0.0; DRD3 agonist: -7.6; D1 agonist: 2.4; D1 potentiator: -0.2

Results for Cc1ccc(OCCC(=O)OCC(=O)Nc2ccc(C)cc2Cl)cc1 ?
D1 antagonist: 11.2; DRD3 antagonist: -14.9; DRD3 agonist: -12.4; D1 agonist: 5.0; D1 potentiator: 0.1

What do the screens show for `Cc1ccc(-c2noc(C3CCCN(C(=O)c4c(F)cccc4F)C3)n2)cc1` (centres undefined)?
D1 antagonist: -10.5; DRD3 antagonist: -70.1*; DRD3 agonist: 22.0; D1 agonist: 3.1; D1 potentiator: -3.2

What do the screens show for `Cc1cccc(C)c1N(CCCc1cccnc1)C(=O)C(C)N` (centres undefined)?
DRD3 agonist: 3.9

How did Cc1ccc(CN2C(=O)C(Cc3ccccc3)Nc3ncnc(N4CCOCC4)c32)cc1 (centres undefined) do in these assays?
DRD3 antagonist: -58.2*; DRD3 agonist: -9.2

What do the screens show for `COC(=O)c1[nH]c2cccc(OC)c2c1NC(=O)CCN1CCC(C)CC1`?
D1 antagonist: 6.1; DRD3 antagonist: -77.1*; DRD3 agonist: -28.1; D1 agonist: -0.4; D1 potentiator: 0.2

What do the screens show for `O=C(Nc1ccc2c(c1)OCCO2)C1c2ccccc2OCC(=O)N1CCc1ccccc1` (centres undefined)?
DRD3 antagonist: 1.5; DRD3 agonist: 7.0

Results for CC1CCN(C(=O)CN2c3cccc4cccc(c34)S2(=O)=O)CC1 ?
D1 antagonist: -19.3; DRD3 antagonist: 5.2; DRD3 agonist: 1.3; D1 agonist: 1.0; D1 potentiator: -5.2

Results for O=[N+]([O-])c1ccc(NN=CC2CCCCCC2)c([N+](=O)[O-])c1 ?
DRD3 antagonist: -13.0; DRD3 agonist: -1.1

Results for CC(C)c1ccc(S(=O)(=O)N2CCN(CCC(=O)Nc3ccc(N(C)C)cc3)CC2)cc1 ?
D1 antagonist: -80.6*; DRD3 antagonist: -14.5; DRD3 agonist: 4.3; D1 agonist: -0.2; D1 potentiator: -1.8

How did CCc1c(C)nc(SCC(=O)N2CCN(c3ccccc3OC)CC2)[nH]c1=O do in these assays?
D1 antagonist: -4.3; DRD3 antagonist: -4.4; DRD3 agonist: -0.9; D1 agonist: 1.7; D1 potentiator: -4.8

What do the screens show for `CCOc1ccccc1C(=O)Nc1cccc(-c2nc3ccccc3s2)c1`?
D1 antagonist: 2.2; DRD3 agonist: -5.3; D1 agonist: 6.3; D1 potentiator: 0.1

Results for Cc1ccc(C2Nc3ccccc3NC3=C2C(=O)OC(C)C3)cc1 (centres undefined) ?
D1 antagonist: -17.7; DRD3 antagonist: -4.9; DRD3 agonist: 6.4; D1 agonist: 1.9; D1 potentiator: -2.9

Results for O=C(CSc1nc2[nH]ncc2c(=O)[nH]1)NCc1ccc(F)cc1 ?
D1 antagonist: 9.4; DRD3 antagonist: -50.1*; DRD3 agonist: 0.0; D1 agonist: -1.4; D1 potentiator: 0.4

How did CC(C)(CO)Cc1cc(C(C)(C)C)c(O)c(C(C)(C)C)c1 do in these assays?
D1 antagonist: 22.0; DRD3 antagonist: 21.2; DRD3 agonist: 11.4; D1 agonist: 71.1*; D1 potentiator: -3.4

Results for O=C(CN(Cc1ccc(F)cc1)C(=O)CCC(=O)Nc1nccs1)NCc1ccccc1 ?
D1 antagonist: -91.5*; DRD3 antagonist: -0.1; DRD3 agonist: 1.6; D1 agonist: 1.9; D1 potentiator: -7.2

Results for Cn1cc(C(=O)N/N=C/c2ccc3c(c2)OCO3)c2ccccc21 ?
D1 antagonist: 3.5; DRD3 antagonist: 23.1; DRD3 agonist: -6.5; D1 agonist: 2.2; D1 potentiator: -2.2

How did NC(=O)OCC(COC(N)=O)c1ccccc1 do in these assays?
D1 antagonist: -39.0*; DRD3 antagonist: -22.2; DRD3 agonist: 17.3; D1 agonist: 0.5; D1 potentiator: 4.2
